Screening data: PubChem BioAssay, Broad Institute
In the library only some 3.2% were active in any assay of this set; here they are far more common.
Ecoli rRNA inh – reduced GFP signal of wild-type E. coli, primary screen, bacterial rRNA inhibitor project, GFP/RFP fluorescence, OD600, single point; E. coli WT GFP vs humanized-ribosome RFP mutants, 24 h; hits give low values; DMSO median 0, no signal -100; GFP signal change (wild-type ribosome), % (test concentration not listed); 1.6% of 350,000 active; AID 720706, 2013;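 active = significant combined selectivity score with lowered wild-type GFP, culture density cut under 30%, mutant RFP and density less affected; inactive = any of these conditions unmet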
DENV2 CPE – inhibitors of DENV2 cytopathic effect, primary screen, cell-based, plate reader, single concentration | DENV2-infected cells, cytopathic effect rescue | CPE inhibition, % at 9.99 µM | 1.7% of 350,000 active; in the data active = CPE inhibition above about 20%, passing the limit was not always enough; tested in BHK-21 cells;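 also: 0% = median of neutral control wells and 100% = median of positive control wells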
GSIS activator – GLuc luminescence reporter in INS-1E cells, primary screen for activators of glucose-dependent secretion of insulin; AID 743287, 2014; 0.61% of 370,000 active; INS-1E GLuc reporter insulin secretion, 2-3 h; activation, % at 16.6 µM;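 active = lowest replicate activation of at least 40%, so every replicate reaches that level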;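 also: 0% = median of neutral control wells and 100% = median of IBMX positive control wells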
ERAP1 HTS inh – human ERAP1 aminopeptidase inhibitors, primary screen, biochemical, single point, plate reader | recombinant ERAP1, Leu-AMC fluorescence, 60 min | 0.15% of 340,000 active | Endoplasmic reticulum aminopeptidase 1 (Homo sapiens), Q9NZ08 | inhibition, % at 10.7 µM;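 active = mean replicate inhibition of at least 30%, or all replicates individually reaching that 30% level; inactive = mean below 30% and not every replicate reaching it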;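 also: 0% = neutral control wells and 100% = L-leucinethiol positive control wells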
CaV13 FRET inh – Primary screen for inhibitors of IQ motif and Ca2+-dependent inactivation inhibitor domain binding in CACNA1D, Förster resonance energy transfer in living cells, …; HEK cells, CFP/YFP FRET ICDI-IQ, plate reader, 10 min; percent FRET-ratio fall versus neutral wells; inhibition, % at 12.3 µM; 0.098% of 340,000 active;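 active = mean replicate inhibition of at least 30% and at least 1% of replicates passing that level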;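 also: 0% = median of the neutral control wells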
PGC1a acetyl inh – inhibitors of PGC1a acetylation signal, primary screen, cell-based, U2OS, AlphaScreen, inhibitor mode; 0.17% of 350,000 active; AlphaScreen anti-acetyl-lysine; with virally co-expressed GCN5 acetyltransferase; inhibition, % at 15.6 µM;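 active = every replicate shows inhibition of at least 40%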;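 also: 0% = neutral control wells and 100% = positive control wells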
Numbers without * were called inactive.

Screening COc1ccc(CN(C)Cc2c(O)ccc3cc(Br)ccc23)cc1OC returned Ecoli rRNA inh -23.2*, DENV2 CPE -1.5, GSIS activator 21.4, ERAP1 HTS inh 4.1, CaV13 FRET inh -7.3 and PGC1a acetyl inh 30.4.
Screening CC(=O)Nc1cccc(Nc2cc(C)nn2C)c1 returned Ecoli rRNA inh 4.9, DENV2 CPE 73.0*, GSIS activator 12.3, ERAP1 HTS inh -5.9, CaV13 FRET inh -11.1 and PGC1a acetyl inh 6.4.
COc1ccc(S(=O)(=O)Nc2cccc3c2O[C@H](CN(C)C(=O)Nc2c(C)noc2C)[C@H](C)CN([C@@H](C)CO)C3=O)cc1 was read as Ecoli rRNA inh -1.3, DENV2 CPE 6.9, GSIS activator 2.7, ERAP1 HTS inh 6.2 and PGC1a acetyl inh 4.5.
CC(C)C(Cl)=NOC(=O)Nc1ccc(S(N)(=O)=O)cc1 was read as Ecoli rRNA inh 18.8, DENV2 CPE 0.0, GSIS activator 125.7*, ERAP1 HTS inh -0.2, CaV13 FRET inh -10.7 and PGC1a acetyl inh 43.8.
For CO[C@H]1CN(C)C(=O)c2cc(NC(=O)CC(F)(F)F)ccc2OC[C@H](C)N(C(=O)C2CCCCC2)C[C@H]1C the results were Ecoli rRNA inh 0.6, DENV2 CPE 50.1*, GSIS activator 0.6, ERAP1 HTS inh -2.4 and PGC1a acetyl inh -3.3.
For COc1ccc(CCn2ccc(O)c(Cc3c(F)cccc3Cl)c2=O)cc1OC the results were Ecoli rRNA inh -11.5, DENV2 CPE -0.3, GSIS activator 42.7*, ERAP1 HTS inh 0.2 and CaV13 FRET inh -5.7.
Screening CCOc1cccc(/C=C/c2ccc3cccc(O)c3n2)c1OC returned Ecoli rRNA inh -37.0*, DENV2 CPE -5.5, GSIS activator -26.3, ERAP1 HTS inh -2.7, CaV13 FRET inh -19.2 and PGC1a acetyl inh 2.5.
Screening CCOc1ccc(N(C)S(=O)(=O)c2cc(-c3cc(C)no3)ccc2OC)cc1 returned Ecoli rRNA inh -37.1*, DENV2 CPE -10.0, GSIS activator -16.4, ERAP1 HTS inh 4.0, CaV13 FRET inh -6.0 and PGC1a acetyl inh -53.7.
For COc1cccc2oc3cc(C#Cc4ccccn4)ccc3c(=O)c12 the results were Ecoli rRNA inh 2.3, DENV2 CPE 47.7*, GSIS activator -11.1, ERAP1 HTS inh -1.2 and CaV13 FRET inh -4.7.
O=C(Nc1cc(F)ccc1F)N1CCCCN2[C@H](CO)[C@H](c3ccc(-c4ccccc4)cc3)[C@H]2C1 was read as Ecoli rRNA inh -59.5, DENV2 CPE 62.0*, GSIS activator -18.3, ERAP1 HTS inh -2.0 and PGC1a acetyl inh -46.1.
`C[N+]1(CCOC(=O)C2(c3ccccc3)CCCC2)CCCCC1` gave Ecoli rRNA inh 37.7, GSIS activator 3.2, ERAP1 HTS inh 67.0* and CaV13 FRET inh -1.9.
COCCNC(=O)C1(C)CCCN(C(=O)c2ccccc2)C1 (stereo not drawn) was read as Ecoli rRNA inh 5.9, DENV2 CPE 32.8*, GSIS activator 13.4, ERAP1 HTS inh 5.5 and CaV13 FRET inh -4.6.
CO[C@H]1CN(C)C(=O)c2cc(NC(C)=O)ccc2OC[C@@H](C)N(C(=O)c2ccccc2)C[C@@H]1C was read as Ecoli rRNA inh 0.7, DENV2 CPE 23.8*, GSIS activator 1.7 and ERAP1 HTS inh -2.1.
Screening NNc1nc2c(Cl)ccc(Cl)c2s1 returned Ecoli rRNA inh -26.4*, DENV2 CPE -11.8, GSIS activator -11.9, ERAP1 HTS inh -1.1, CaV13 FRET inh -3.3 and PGC1a acetyl inh -7.7.
`COCC(=O)N1[C@@H](CO)[C@H](c2ccccc2)[C@@H]1CNC(=O)c1ccccn1` gave Ecoli rRNA inh -1.5, DENV2 CPE 7.5, GSIS activator 14.6, ERAP1 HTS inh -0.7 and PGC1a acetyl inh 10.3.
`Cn1cnc(S(=O)(=O)N2C[C@H](O)COC[C@@H]3O[C@H](CC(=O)NCc4ccc(F)cc4)CC[C@H]32)c1` gave Ecoli rRNA inh -0.5, DENV2 CPE -10.5, GSIS activator 3.7, ERAP1 HTS inh -1.6 and PGC1a acetyl inh -4.1.
`O=C(Nc1ccc(Cl)cc1)NN1CCCCCC1` gave Ecoli rRNA inh -31.6, DENV2 CPE -3.7, GSIS activator -27.2, ERAP1 HTS inh 6.1, CaV13 FRET inh -5.7 and PGC1a acetyl inh -7.6.
CN(C)CC(=O)N1CC2(C1)[C@H](c1ccccc1)[C@H](CO)N2C(=O)C1CCCC1 was read as Ecoli rRNA inh 3.9, DENV2 CPE -7.2, GSIS activator 8.8, ERAP1 HTS inh 0.2 and PGC1a acetyl inh -9.5.
O=C(C[C@H]1CC[C@H]2[C@@H](COC[C@@H](O)CN2S(=O)(=O)c2cccc(F)c2)O1)NCc1ccc2c(c1)OCO2 was read as Ecoli rRNA inh 2.8, DENV2 CPE 3.2, GSIS activator 0.1, ERAP1 HTS inh -1.4 and PGC1a acetyl inh 2.0.
COc1cccc(-c2ccc([C@H]3[C@H](CO)N4C(=O)CN(C(=O)CN5CCOCC5)C[C@@H]34)cc2)c1 was read as Ecoli rRNA inh 3.2, DENV2 CPE -5.2, GSIS activator 7.3, ERAP1 HTS inh -0.7 and PGC1a acetyl inh 2.9.
`C[C@@H]1CCCCO[C@H](CN(C)C(=O)NC2CCCCC2)[C@H](C)CN([C@@H](C)CO)C(=O)c2cc(NS(=O)(=O)c3ccc(F)cc3)ccc2O1` gave Ecoli rRNA inh -2.2, DENV2 CPE 50.6*, GSIS activator -25.9, ERAP1 HTS inh -1.9 and PGC1a acetyl inh -13.1.
For Cc1ccc([C@@H]2CC=C(C(=O)O)[C@H](c3ccc(Br)cc3)N2S(=O)(=O)c2ccc(C)cc2)cc1 the results were Ecoli rRNA inh -32.4, DENV2 CPE 4.4, GSIS activator -17.6, CaV13 FRET inh -9.6 and PGC1a acetyl inh -3.0.
O=C(C[C@@H]1CC[C@@H](NC(=O)Nc2ccc(C(F)(F)F)cc2)[C@H](CO)O1)NCc1ccccn1 was read as Ecoli rRNA inh 0.2, DENV2 CPE -2.8, GSIS activator 0.4, ERAP1 HTS inh -1.1 and PGC1a acetyl inh 6.1.
Screening COc1ccccc1C(=O)Nc1ccc2c(c1)OC[C@@H](C)N(C(C)=O)C[C@@H](C)[C@@H](OC)CN(C)C2=O returned Ecoli rRNA inh 0.2, DENV2 CPE 4.0, GSIS activator 3.7 and PGC1a acetyl inh 3.9.
Screening CC(C)NC(=O)Nc1ccc2c(c1)C(=O)N([C@H](C)CO)C[C@H](C)[C@H](CN(C)Cc1ccc(C(F)(F)F)cc1)OCCCC[C@H](C)O2 returned Ecoli rRNA inh -0.4, DENV2 CPE 19.1, GSIS activator -7.3, ERAP1 HTS inh 1.3 and PGC1a acetyl inh 0.1.
Screening COc1ccccc1/C=C(/C(=O)OCC(=O)Nc1ccc(N(C)C)cc1)c1ccccc1 returned GSIS activator -1.8 and CaV13 FRET inh -4.4.
For Cc1n[nH]c(=O)c2c(NC(=O)CSc3nnc(C4CC4)n3C)oc(C)c12 the results were Ecoli rRNA inh -1.7, DENV2 CPE 39.1*, GSIS activator 1.6, ERAP1 HTS inh 2.7 and CaV13 FRET inh -4.1.
For CC(C)NC(=O)N[C@@H]1CC[C@H](CCNS(=O)(=O)c2ccc(Cl)cc2)O[C@@H]1CO the results were Ecoli rRNA inh 4.2, DENV2 CPE 2.2, GSIS activator 3.1, ERAP1 HTS inh -2.6 and PGC1a acetyl inh 13.1.
